Activity score data for 68 molecules are collected here from PubChem BioAssay AID1814 (Broad Institute, 2009).

The campaign covered roughly 300,000 compounds. About 22,000 (7.3%) were called active. Inconclusive results (about 2%) are left out. Cut-off read from the data, not from the text of the source: active = activity score below about -60%; inconclusive = mostly about -28% to -61%; inactive = positive scores. This excerpt belongs to a sample that is enriched for actives.

This assay in a line: Activators working through SNCA 5'UTR binding (MLPCN) (AID 1814). As to conditions: alpha-synuclein 5'UTR reporter, activators screen; active compounds read low; tested at 7.5 µM.
In the case of `N#CC(=C1SC=CS1)c1nc(-c2ccccc2)cs1`, the activity score was -305% (active).
Then `N/C(=N\OC(=O)CC1CCCCC1)c1ccccc1`, with -116% (active); and `CC(=O)c1ccc(NC(=O)CSC(=S)N2CCCC2)cc1`, with -76.2% (active); and `N#C/C=C1\Sc2ccccc2C(=O)N1CC(=O)N1CCN(S(=O)(=O)c2ccccc2)CC1`, with -152% (active).
Regarding `O=C(N/N=C/c1ccc([N+](=O)[O-])o1)c1cccc(S(=O)(=O)N2CCOCC2)c1`, the activity score was -81.1% (active).
Regarding `Nn1c(SCc2ccccc2)nnc1C1CCCCC1`, the activity score is -110% (active).
For `Clc1ccc(-c2cc(-c3ccccn3)on2)c(Cl)c1` the value was 108% (inactive); for `COc1ccc(C(=O)c2c3ccc([N+](=O)[O-])cc3[n+]([O-])n2CCCN)cc1`, 63.1% (inactive); for `Cc1ccc(-c2cc(=O)c3ccc(F)cc3[nH]2)cc1`, -68.9% (active).
As to `Cc1cc(C(=O)NNC(=S)Nc2ccccc2C)cs1`, the activity score was -135% (active).
For `CN(C(=O)CSc1nncc2ccccc12)C1CCCCC1` the value was -107% (active); for `COc1cc(/C=N/O)ccc1OCc1ccc([N+](=O)[O-])cc1`, -86.3% (active); for `COc1cccc(-c2nnc(N(C)C(=O)c3ccno3)s2)c1`, -79.4% (active).
Consider `CN(C)c1nc(N)nc(CSc2nnnn2-c2cccc3ccccc23)n1`, for which the activity score was 68.9% (inactive).
Then `O=C(COc1ccc(Cl)cc1)Nc1ccccc1CO`, with -81.1% (active).
Then `O=C(NC(Nc1nc2ccc([N+](=O)[O-])cc2s1)(C(F)(F)F)C(F)(F)F)c1ccccc1`, with 94.1% (inactive); and `COc1ccc(COC(=O)c2n[nH]c3ccccc23)cc1F`, with -96.4% (active); and `COc1ccc2cc(C(=O)NCC3CCCO3)[nH]c2c1` (stereo not drawn), with -90.6% (active).
Then `CCCC1=Nc2cc(C(=O)NCc3ccco3)ccc2Sc2ccccc21`, with 87.6% (inactive).
For `CC(C)c1ccc(C(=O)NCCCc2ccccc2)cc1`, the activity score is -150% (active).
Then `COc1ccc(NC(=O)ON=C2c3ccccc3-c3ccccc32)cc1`, with -102% (active); and `CCC(C)NC(=O)CCCc1ccccc1` (stereo not drawn), with -63.7% (active); and `O=C(Nc1ccc2oc(-c3ccc4ccccc4c3)nc2c1)c1cccs1`, with -233% (active).
For the molecule `CCOC(OCC)c1ccc(/C=C\c2nccc(N)n2)cc1`, the activity score was -117% (active).
Take `COc1ccc(N2C(=O)c3ccccc3NC2c2ccc(OC)c(CN3CCOCC3)c2)cc1` (stereo not drawn): the activity score was -72.6% (active).
Then `CC(=O)Nc1ccc(Nc2c([N+](=O)[O-])cc(S(C)(=O)=O)cc2[N+](=O)[O-])cc1`, with -75.2% (active); and `O=C(Nc1ccccc1Cl)Nc1cccc2cccnc12`, with -162% (active).
For `S=C(Nc1cccc(Cl)c1)Nc1ccc2cn[nH]c2c1` the value was -89.3% (active).
Then `COc1ccccc1-c1cnn2c(N3CCOCC3)cc(C)nc12`, with -164% (active).
For `CC(=O)c1ccc(NC(=O)c2sc3nc4n(c(=O)c3c2C)CCCCC4)cc1`, the activity score was -89.5% (active).
Then `Cc1ccc(NC(=S)NC2CCCC2)cc1`, with -65.1% (active); and `Fc1ccc(COc2ccc(-c3nnco3)cc2)cc1`, with -126% (active).
As to `COc1ccc(N=C(C)c2sc3ccccc3c2O)cc1`, the activity score is -125% (active).
For `COc1ccc(-c2c(C#Cc3ccccc3)c3ccccc3n2C)cc1` the value was -87.3% (active).
For `CCOC(=O)c1[nH]c2c(c1C)C(=O)CC(c1ccc(N(C)C)cc1)C2` (stereo not drawn) the value was -105% (active); for `Cn1c(=O)n(C)c2cc(C(=O)Nc3ccc4c(c3)OCO4)ccc21`, -191% (active).
Consider `O=C(CCc1ccccc1)Nc1cccc(-c2nnc(-c3ccco3)o2)c1`, for which the activity score was -74.1% (active).
For `COc1ccc(Cn2c(-c3ccc(Cl)cc3)c[n+]3ccccc23)cc1` the value was -155% (active); for `Cc1ccc(F)c(NC(=O)CCc2ccccc2)c1`, -92.3% (active); for `CC(Cc1cccs1)NC(=O)c1cccc(Cl)c1` (stereo not drawn), -95.5% (active).
Then `COc1cc(/C=N/Nc2nc3ccccc3s2)ccc1O`, with -82.9% (active).
Then `Cc1c(N=Nc2ccc(N(C)C)cc2)c(=O)n(-c2ccccc2)n1C`, with -101% (active).
`COC(=O)c1ccc2c(C(C)(C)O)c(C(C)(C)O)[nH]c2c1`: the activity score is -87.7% (active).
For `COc1ccc(CCc2nc(-c3cccs3)no2)cc1` the value was -148% (active).
Then `COc1ccc(NC(=O)CSc2nc(SC)ns2)c(OC)c1`, with -118% (active).
For `O=C(Nc1cccc(Cl)c1)Nc1ccccc1NS(=O)(=O)c1cccs1` the value was -81.4% (active).
Consider `Cc1cccc(CSc2ccc(-c3cccs3)nn2)c1`, for which the activity score was -110% (active).
Then `CC(C)c1ccc(/C=C2\NC(=O)NC2=O)cc1`, with -66.1% (active); and `CCS(=O)(=O)c1cc([N+](=O)[O-])c(Sc2ccccc2N)s1`, with -91.3% (active); and `c1ccc(-c2cc(-c3ccccc3)[nH]n2)cc1`, with -106% (active).
Then `COc1ccc2ccccc2c1CNCc1ccccn1`, with -104% (active).
Then `Cc1ccc(C)c(NC(CC(=O)c2ccccc2)C(=O)OCC(=O)c2cccs2)c1` (stereo not drawn), with -96.3% (active); and `O=[N+]([O-])c1cccc(Nc2c3ccccc3nc3ccccc23)c1`, with -124% (active); and `Fc1ccc(/C=N/Nc2nc(-c3cccnc3)nc3ccccc23)cc1`, with -70.9% (active).
Regarding `CCOc1ccc(C2c3[nH]c4ccccc4c3CCN2Cc2cn(CC)nc2C)cc1` (stereo not drawn), the activity score is -101% (active).
Then `CSc1nc(-c2ccccc2)nc(C(Cl)Cl)n1`, with 114% (inactive).
For `Cc1ccc(SCC(=O)c2cc(C)c(OC(=S)N(C)C)c(C)c2)cc1` the value was -155% (active); for `O=C(Nc1ccccc1)c1ccc2c(c1)OCO2`, -148% (active); for `Cc1ccc(-n2nc3ccc(NC(=O)/C=C/c4ccco4)cc3n2)cc1C`, -154% (active).
Then `c1ccc2c(C[n+]3csc4ccccc43)cccc2c1`, with -83.3% (active); and `CNC(=O)/C(C#N)=C/c1c(F)cccc1Cl`, with -73.3% (active).
Regarding `COc1ccc2c(Cl)c(C(=O)NCc3ccco3)sc2c1`, the activity score was -164% (active).
For the molecule `CCOC(=O)c1nc(-c2ccc3c(c2)OCO3)[nH]c1C`, the activity score was -109% (active).
Then `COc1ccc(CNc2ccc3c(c2)CCC3)cc1OC`, with -177% (active); and `COc1ccc(NC(=O)c2c(C)oc3c2CCCC3)cc1`, with -64.6% (active).
For `COc1cc(NC(=S)N2CCCC(C)C2)c(OC)cc1Cl` (stereo not drawn) the value was -79% (active); for `Cc1cccc(NC(=O)Nc2ccc3c(c2)OCO3)n1`, -251% (active).
For `Clc1ccc(-c2csc(-c3ccncc3)n2)cc1` the value was -135% (active).
